HCV inhibitor: inhibitors of hepatitis C virus infection. Huh7.5.1 HCVcc-Cre infection, luciferase reporter, 44 h. Potency, µM (highest dose often 41.8 µM), most hits filed as inhibitors. 3.4% of 340,000 active. AID 651820; active = well fitted inhibition curve with a large enough effect; inconclusive = small, poorly fitted or top-dose-only effect, or another doubt; inactive = no such curve, though single readings can be large or run the other way
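1,000 cells/well; 4 h culture; + compound; + HCVcc-Cre (~0.5 moi); 44 h; luciferase substrate, RT 15 min; read 15 sec.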
VACV mCherry inh: vaccinia inhibition (mCherry reporter) | Vaccinia virus mCherry reporter infection, fluorescence | Potency, µM (highest dose often 36.5 µM), hits mostly inhibitors | 0.63% of 310,000 active | AID 720579; calls by dose curve; tested in A549 cells; also: nearly all actives have a fitted effect of over 35% in size
HCMV antiviral: inhibitors of human cytomegalovirus; HFF cells, HCMV-luciferase reporter, 72 h; active compounds read low; activity change, negative = inhibition, % at 57.5 µM; AID 1259415; 4.5% of 410,000 active; in the data active = activity change below about -60%; inconclusive = no clear call, values can overlap the other calls; inactive = above about -39%
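Luciferase read-out from HCMV-luciferase-infected HFFs (MOI 1 PFU/cell) 72 h post infection at 37C; compounds added after 16 h cell attachment; activity normalized between buffer-only basal and Salinomycin (10uM) inhibitor controls.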
Vaccinia Venus: inhibitors of vaccinia virus (Venus reporter); Vaccinia virus Venus reporter expression, fluorescence; Potency, µM (series often up to 36.5 µM), usual class: inhibitors; 0.46% of 330,000 active; AID 720580; calls by dose curve; tested in A549 cells; also: nearly all actives have a fitted effect of over 30% in size
FMDV antiviral: antivirals against foot and mouth disease virus; AID 1159524; 1.2% of 410,000 active; Potency, µM (series often up to 57.9 µM), actives largely listed as inhibitors; FMDV antiviral cell-based qHTS; calls by dose curve; tested in HEK293T cells; also: read-out not given here; nearly all actives have a fitted effect of over 45% in size
A number is an active result; . = inactive; ? = inconclusive; / = no result shown; [ ] = dose if it differs, or a comment. Shown are actives, neighbours in structure and some others; about 7.3% of the full set was active somewhere.

SMILES	HCV inhibitor	VACV mCherry inh	HCMV antiviral	Vaccinia Venus	FMDV antiviral
O=C(CN1CCN(C(=O)CNC(=O)c2ccc(-c3ccccc3)cc2)CC1)Nc1ccccc1Cl	/	?	?	?	28.2µM
COc1ccc(N=C2SCC(=O)N2CCc2ccc(OC)c(OC)c2)cc1	?	/	.	/	?
COc1ccccc1NCC(=O)N/N=C/c1c(O)ccc2ccccc12	2.8µM	/	-95	/	.
Cn1c(COc2ccccc2O)[n+](C)c2ccccc21	.	.	.	.	.
CCOC(=O)c1c(C)oc2c1c(C(c1cccnc1)N1CCN(C)CC1)c(O)c1ccccc12 (stereo unspecified)	11µM	/	/	/	/
OC(COCCOc1ccc(Br)cc1)CN1CCN(Cc2ccccc2)CC1 (stereo unspecified)	?	?	-101	.	?
COc1ccc2c(O)c(-c3c(C)cc(C)cc3C)c(=O)[nH]c2c1	.	.	-63	.	.
COc1ccc(S(=O)(=O)N(C)C)cc1NC(=O)CN1CCN(C(=O)C2CC2)CC1	10µM	/	.	/	.
O=c1[nH]c(/C=C/c2ccc(Br)cc2)nc2ccccc12	.	/	.	/	.
CC(C)CN(CC(C)C)c1ccc(/C=C/c2nc3ccccc3s2)cc1	/	.	/	.	/
C[C@H]1CCC[C@@H](O)CCC/C=C/c2cc(O)cc(O)c2C(=O)O1	/	?	-105	?	3.5µM
O=C(CN1CCN(C(=O)CNC(=O)c2ccc3c(c2)OCO3)CC1)Nc1ccccc1Cl	.	/	.	/	?
Cn1ncc(Oc2ccc([N+](=O)[O-])cc2)c(Cl)c1=O	.	?	-91	.	.
Cc1cccc(-n2c(C)nc3ccccc3c2=O)c1C	.	.	-76.4	.	.
C=C1CCN(C(C)C(=O)O)S(=O)(=O)c2ccccc21 (stereo unspecified)	1.4µM	.	.	.	.
Cc1ccc(NS(=O)(=O)c2ccc(-c3cc(C)no3)cc2)c(C)c1	/	.	-65	.	.
C(=Nc1ccc(/C=C/c2ccnc3ccccc23)cc1)c1ccc2c(c1)OCO2	/	.	/	.	/
Cc1ccc2[nH]c(=O)c(CN(CCCN(C)C)C(=O)Nc3ccc(Cl)cc3)cc2c1	10µM	/	.	/	.
CN(C)c1ccc(/C=C/c2nc3ccccc3c(=O)[nH]2)cc1	.	.	.	.	10µM
[O-]c1ccccc1-[n+]1c(-c2ccccc2)cc(-c2ccccc2)cc1-c1ccccc1	6.31µM	.	-97.0	.	28.2µM
O=C(NCCCN1CCCC1)c1cc2c(Cl)nc3ccccc3c2s1	18µM	.	.	?	.
COc1ccccc1N(CC(=O)N/N=C/c1c(O)ccc2ccccc12)S(C)(=O)=O	?	11µM	.	?	.
O=C(Nc1cccc2ccccc12)OC1C=CS(=O)(=O)C1 (stereo unspecified)	?	11µM	-70	?	.
COc1ccc(-c2nc3cnc(N4CCNCC4)nc3n(CCC#N)c2=O)cc1	/	/	/	/	.
O=C(CN1CCCCCCC1)Nc1cccc(Cl)c1Cl	.	/	-65.4	/	.
SMILES	HCV inhibitor	VACV mCherry inh	HCMV antiviral	Vaccinia Venus	FMDV antiviral
Cc1nn(CC(=O)NC2CCCCC2)c(=O)c2cc3cc(F)ccc3n12	/	.	.	.	.
CCCCCCOC(=O)C1(O)CC2OC1(C)n1c3ccccc3c3c4c(c5c6ccccc6n2c5c31)C(=O)NC4 (stereo unspecified)	/	.[3.33 µM]	/	.[3.33 µM]	.[4.63 µM]
CCCCOc1ccc(C(=O)NNC(=O)C2C3CCC(C3)C2C(=O)O)cc1 (stereo unspecified)	.	.	.	.	.
CC1CCN(CCCNC(=O)c2cc(Sc3ccc(F)cc3)nc3ccccc23)CC1	/	.	-65	.	.
CCOCCCNC(=O)c1cc(Sc2nnc(C)s2)nc2ccccc12	10µM	.	.	.	.
COC(=O)c1ccccc1NC(=O)CNC(=O)c1ccco1	.	/	-71.7	.	.
COCCCNC(=O)c1cc(Sc2nnc(C)s2)nc2ccccc12	.	.	.	.	.
CCN(CC)CCN(Cc1cc2cccc(C)c2[nH]c1=O)C(=S)Nc1ccccc1	?	.	.	.	.
CC(=O)c1ccc2c(c1)N(Cc1ccccc1Cl)C(=O)C(C)S2 (stereo unspecified)	/	.	-98.2	.	.
CCC(C)Sc1ccc(-c2nc3ccc(Cl)cn3c2NCc2ccccc2)cc1 (stereo unspecified)	.	.	.	.	.
Cc1ccccc1/C=C/C12NC(=O)CN1c1ccccc1C2(C)C (stereo unspecified)	.	.	.	.	.
O=C(c1cccc(-c2ccco2)c1)N1CCCC(N2CCN(c3ccc(F)cc3)CC2)C1 (stereo unspecified)	?	.	/	.	35.5µM
CC1(C)c2ccccc2N2CC(=O)N[C@@]21/C=C/C=C/c1ccccc1	.	.	-66	.	.
O=C1C(NS(=O)(=O)c2ccc(Br)cc2)=C(N2CCCCC2)C(=O)c2ccccc21	?	/	.	/	.
COc1ccccc1/C=N/NC(=S)Nc1cccnc1	?	.	.	.	.
Cc1cccc(CS(=O)(=O)c2nnc([C@H](Cc3ccccc3)NC(=O)OC(C)(C)C)o2)c1	?	/	/	/	31.6µM
COCc1c(C(=O)N2CCCC(C)C2)cnn1-c1nccc(-c2cc(C)sc2C)n1 (stereo unspecified)	/	.	/	.	.
CCOC(=O)c1c(C)oc2c1c1c(c3ccccc32)OCN(CCCC(=O)O)C1	10µM	/	.	/	.
CCCc1nc2ccc(NC(=O)c3cccs3)cc2c(=O)n1Cc1ccc(Cl)cc1	?	/	.	/	.
COc1cc(NC(=O)Nc2ccccc2OC)c(OC)cc1NC(=O)CN1CCCCC1	2.24µM	/	.	.	.
CCC1CN(CCNC(=O)c2cscn2)Cc2cc(OC)ccc2O1 (stereo unspecified)	/	.	/	.	.
COc1ccc(C(=O)NC(=S)NNC(=O)c2ccccc2O)cc1	.	13µM	.	?	.
CN1C(=O)C(C2(O)C(=O)N(Cc3ccccc3)c3ccccc32)c2ccccc21 (stereo unspecified)	/	/	.	/	/
CC(C)c1ccc(OCC(=O)NNC(=S)NC(=O)C2CC2)cc1	.	.	-98	?	.
COc1cc(OC)c(C=CC(=O)c2ccccc2O)c(OC)c1	?	?	-64	?	.
SMILES	HCV inhibitor	VACV mCherry inh	HCMV antiviral	Vaccinia Venus	FMDV antiviral
COc1ccc(C)cc1NC(=O)COCc1cc(-c2ccc(F)cc2)on1	/	.	.	.	.
Cc1cccc(Nc2nnc(-c3ccc(C)c(S(=O)(=O)NCC4CCCO4)c3)c3ccccc23)c1 (stereo unspecified)	/	.	?	.	.
CC1=C[C@]23OC(C)(C)C[C@@]2(C)C[C@H](C)C3=CC1=O	/	/	.	/	/
O=C1C(Nc2ccccc2)=C(N2CCCCC2)C(=O)c2ccccc21	10µM	.[1.46 µM]	-68.8	?	.
Cc1cc(-c2ccc(S(=O)(=O)Nc3ccc(Cl)cc3)cc2)on1	/	.	.	.	.
CCCOc1ccc2cc(-c3ccccn3)c(=O)oc2c1	.	.	-77.2	.	10µM
CCc1ccc(OCCOCC(O)CN2CCN(Cc3ccc(Cl)cc3)CC2)cc1 (stereo unspecified)	?	.	.	.	.
N#C/C(=N\Nc1ccccc1)C(N)=S	.	.	.	.	.
CC(C)NC(=O)C1CCC(Cn2c(=O)c3sccc3n(CC(=O)N3CCCC3)c2=O)CC1 (stereo unspecified)	/	.	-89.2	.	.
Cc1ccccc1NC(=O)c1ccccc1OCC(=O)Nc1ccc(Br)cc1	/	.	/	.	/

Source: PubChem
